Measured values reported in PubChem BioAssay AID1159580 (chemical genetic matrix, 2015).
Several values for one entry are separate records, joined by “and”; a condition that tells them apart may be missing. Equal entries are not always repeated. In all, about 5,500 compounds went through this assay and about 2,000 (36%) were called active. Inconclusive results (about 18%) are left out. No stated cut-off is given here; in the data, active means normalized growth mostly below about 0.91 (no sharp cut-off); inconclusive means no clear call, values can overlap the other calls; inactive means mostly above about 0.92. Some of the results follow.

Assay: chemical genetic growth profiling, strain panel (AID 1159580);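 further: tested at 20 µM; growth read once vehicle control cultures reached saturation at 30 °C; 1 = growth at the plate median or of vehicle wells; lower values mean less growth of the strain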
Details: growth OD

Measured: normalized growth

CC1=C(CC(=O)O)c2cc(F)ccc2/C1=C\c1ccc(S(C)=O)cc1 (stereo unspecified)
inactive: S. cerevisiae deletion strains, locus YJR075W, strain HOC1, hits give low values 1 | S. cerevisiae deletion strains, locus YKL009W, strain mrt4, hits give low values 0.993 | S. cerevisiae deletion strains, locus YKL068W, hits give low values 1.01 | S. cerevisiae deletion strains, locus YKL085W, strain MDH1 (second series), hits give low values 1.02 | S. cerevisiae deletion strains, locus YKL085W, strain MDH1, hits give low values 1.02 | S. cerevisiae deletion strains, locus YKL160W, strain elf1, hits give low values 1 | S. cerevisiae deletion strains, locus YKL190W, strain CNB1, hits give low values 1.01 | S. cerevisiae deletion strains, locus YKR001C, strain vps1, hits give low values 0.997 | S. cerevisiae deletion strains, locus YKR026C, strain gcn3, hits give low values 1.01 | S. cerevisiae deletion strains, locus YKR091W, strain srl3, hits give low values 1.02 | S. cerevisiae deletion strains, locus YLL001W, strain dnm1, hits give low values 0.998 | S. cerevisiae deletion strains, locus YLL026W, hits give low values 1.03 | S. cerevisiae deletion strains, locus YLL041C, strain sdh2, hits give low values 1.02 | S. cerevisiae deletion strains, locus YLR027C, strain aat2, hits give low values 1.02 | S. cerevisiae deletion strains, locus YLR039C, strain RIC1, hits give low values 1.01 | S. cerevisiae deletion strains, locus YLR058C, strain SHM2, hits give low values 1 | S. cerevisiae deletion strains, locus YLR102C, strain apc9, hits give low values 1.02 | S. cerevisiae deletion strains, locus YLR113W, strain HOG1, hits give low values 1 | S. cerevisiae deletion strains, locus YLR221C, strain rsa3, hits give low values 0.999 | S. cerevisiae deletion strains, locus YLR258W, strain gsy2, hits give low values 1.01 | S. cerevisiae deletion strains, locus YLR262C, strain YPT6 (second series), hits give low values 1.02 | S. cerevisiae deletion strains, locus YLR262C, strain YPT6, hits give low values 0.995 | S. cerevisiae deletion strains, locus YLR268W, strain sec22, hits give low values 1.06 | S. cerevisiae deletion strains, locus YLR320W, strain mms22, hits give low values 1 | S. cerevisiae deletion strains, locus YLR330W, strain CHS5, hits give low values 1.01 | S. cerevisiae deletion strains, locus YLR342W, strain FKS1 (second series), hits give low values 1.02 | S. cerevisiae deletion strains, locus YLR342W, strain FKS1, hits give low values 0.99 | S. cerevisiae deletion strains, locus YLR357W, strain rsc2, hits give low values 1.05 | S. cerevisiae deletion strains, locus YLR370C, strain arc18, hits give low values 1.03 | S. cerevisiae deletion strains, locus YLR371W, strain rom2, hits give low values 1.03 | S. cerevisiae deletion strains, locus YLR384C, strain iki3, hits give low values 1.02 | S. cerevisiae deletion strains, locus YLR418C, strain cdc73, hits give low values 1.02 | S. cerevisiae deletion strains, locus YML016C, strain PPZ1, hits give low values 1 | S. cerevisiae deletion strains, locus YML032C, strain rad52, hits give low values 1.03 | S. cerevisiae deletion strains, locus YML120C, strain ndi1, hits give low values 1.03 | S. cerevisiae deletion strains, locus YML124C, strain tub3, hits give low values 1.01 | S. cerevisiae deletion strains, locus YMR058W, strain fet3, hits give low values 1.03 | S. cerevisiae deletion strains, locus YMR078C, strain ctf18, hits give low values 1.01 | S. cerevisiae deletion strains, locus YMR125W, strain sto1, hits give low values 1.02 | S. cerevisiae deletion strains, locus YMR129W, hits give low values 1.02 | S. cerevisiae deletion strains, locus YMR205C, strain PFK2, hits give low values 1.03 | S. cerevisiae deletion strains, locus YMR223W, strain ubp8, hits give low values 0.995 | S. cerevisiae deletion strains, locus YMR231W, strain pep5, hits give low values 1.02 | S. cerevisiae deletion strains, locus YMR263W, strain SAP30, hits give low values 1.01 | S. cerevisiae deletion strains, locus YMR307W, strain GAS1, hits give low values 1 and 1.02 | S. cerevisiae deletion strains, locus YNL067W, strain RPL9B, hits give low values 1.01 | S. cerevisiae deletion strains, locus YNL071W, strain lat1, hits give low values 1.02 | S. cerevisiae deletion strains, locus YNL128W, strain TEP1, hits give low values 1.03 | S. cerevisiae deletion strains, locus YNL153C, strain GIM3, hits give low values 1.01 and 1.06 | S. cerevisiae deletion strains, locus YNL175C, strain NOP13, hits give low values 1.02 | S. cerevisiae deletion strains, locus YNL183C, strain NPR1, hits give low values 0.946 | S. cerevisiae deletion strains, locus YNL197C, strain WHI3, hits give low values 1.02 | S. cerevisiae deletion strains, locus YNL209W, strain ssb2, hits give low values 1.02 | S. cerevisiae deletion strains, locus YNL224C, strain SQS1, hits give low values 1.02 | S. cerevisiae deletion strains, locus YNL233W, strain BNI4, hits give low values 1.01 | S. cerevisiae deletion strains, locus YNL248C, strain rpa49, hits give low values 1 | S. cerevisiae deletion strains, locus YNL250W, strain rad50, hits give low values 1.01 | S. cerevisiae deletion strains, locus YNL271C, strain bni1, hits give low values 1.01 | S. cerevisiae deletion strains, locus YNL298W, strain CLA4, hits give low values 0.991 | S. cerevisiae deletion strains, locus YNL307C, strain MCK1, hits give low values 1.03 | S. cerevisiae deletion strains, locus YNL322C, strain KRE1 (second series), hits give low values 1.02 | S. cerevisiae deletion strains, locus YNL322C, strain KRE1, hits give low values 1.01 | S. cerevisiae deletion strains, locus YNR049C, strain mso1, hits give low values 1.03 | S. cerevisiae deletion strains, locus YNR052C, strain pop2, hits give low values 1.02 | S. cerevisiae deletion strains, locus YOL006C, strain TOP1, hits give low values 0.99 | S. cerevisiae deletion strains, locus YOL012C, strain htz1 1.13 | S. cerevisiae deletion strains, locus YOL147C, strain pex11, hits give low values 1.02 | S. cerevisiae deletion strains, locus YOR001W, strain rrp6, hits give low values 1.04 | S. cerevisiae deletion strains, locus YOR061W, strain CKA2, hits give low values 1 | S. cerevisiae deletion strains, locus YOR069W, strain VPS5, hits give low values 1.01 | S. cerevisiae deletion strains, locus YOR070C, strain gyp1, hits give low values 1.01 | S. cerevisiae deletion strains, locus YOR080W, strain dia2, hits give low values 1.04 | S. cerevisiae deletion strains, locus YOR083W, strain WHI5 (second series), hits give low values 1.03 | S. cerevisiae deletion strains, locus YOR083W, strain WHI5, hits give low values 0.986 | S. cerevisiae deletion strains, locus YOR106W, strain vam3, hits give low values 1.01 | S. cerevisiae deletion strains, locus YOR136W, strain idh2, hits give low values 1.01 | S. cerevisiae deletion strains, locus YOR144C, strain elg1, hits give low values 1.02 | S. cerevisiae deletion strains, locus YOR184W, strain ser1, hits give low values 1.01 | S. cerevisiae deletion strains, locus YOR231W, strain MKK1, hits give low values 0.975 | S. cerevisiae deletion strains, locus YOR265W, strain rbl2, hits give low values 1.02 | S. cerevisiae deletion strains, locus YOR270C, strain vph1, hits give low values 1.04 | S. cerevisiae deletion strains, locus YOR290C, strain snf2, hits give low values 1.02 | S. cerevisiae deletion strains, locus YOR316C, strain cot1, hits give low values 1.02 | S. cerevisiae deletion strains, locus YPL051W, strain arl3, hits give low values 0.996 | S. cerevisiae deletion strains, locus YPL055C, strain LGE1, hits give low values 0.98 | S. cerevisiae deletion strains, locus YPL078C, strain atp4, hits give low values 1.01 | S. cerevisiae deletion strains, locus YPL106C, strain sse1, hits give low values 1.03 | S. cerevisiae deletion strains, locus YPL240C, strain hsp82, hits give low values 1.02 | S. cerevisiae deletion strains, locus YPL241C, strain CIN2, hits give low values 1.01 | S. cerevisiae deletion strains, locus YPL256C, strain CLN2, hits give low values 0.994 | S. cerevisiae deletion strains, locus YPR119W, strain clb2, hits give low values 1.02 | S. cerevisiae deletion strains, locus YPR141C, strain kar3, hits give low values 1.02 | S. cerevisiae deletion strains, locus YPR163C, strain tif3, hits give low values 1.02 | S. cerevisiae deletion strains, locus YPR167C, strain met16, hits give low values 1.02 | S. cerevisiae deletion strains, strain wtn01, hits give low values 1.03 | S. cerevisiae strains, strain wild type, hits give low values 1.01
